Source: article PMC5540273 (PLoS ONE, 2017)

Tests used:
Details in all cases: concentration: 1 μM, replicates: in singlicate; n = 1
ERBB2 = test system: ERBB2
ERBB3 = test system: ERBB3
ERBB4 = test system: ERBB4
ERK1 = test system: T1, ERK1
T1 construct: gene MAPK3

ERK2 = test system: T2, ERK2
T2 construct: gene MAPK1

ERK3 = test system: T3, ERK3
T3 construct: gene MAPK6

ERK4 = test system: T4, ERK4
T4 construct: gene MAPK4

ERK5 = test system: T5, ERK5
T5 construct: gene MAPK7

ERK8 = test system: T6, ERK8
T6 construct: gene MAPK15

ERN1 = test system: ERN1
FAK = test system: T7, FAK
T7 construct: gene PTK2

FER = test system: FER
FES = test system: FES
FGFR1 = test system: FGFR1
FGFR2 = test system: FGFR2
FGFR3 = test system: FGFR3
FGFR4 = test system: FGFR4
FGR = test system: FGR
FLT1 = test system: FLT1
FLT3-autoinhibited = test system: FLT3-autoinhibited
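Also: KINOMEscan kinase panel screen.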

| Structure (SMILES) | %Inh (ERBB2) [%] | %Inh (ERBB3) [%] | %Inh (ERBB4) [%] | %Inh (ERK1) [%] | %Inh (ERK2) [%] | %Inh (ERK3) [%] | %Inh (ERK4) [%] | %Inh (ERK5) [%] | %Inh (ERK8) [%] | %Inh (ERN1) [%] | %Inh (FAK) [%] | %Inh (FER) [%] | %Inh (FES) [%] | %Inh (FGFR1) [%] | %Inh (FGFR2) [%] | %Inh (FGFR3) [%] | %Inh (FGFR4) [%] | %Inh (FGR) [%] | %Inh (FLT1) [%] | %Inh (FLT3-autoinhibited) [%] |
| --- | --- | --- | --- | --- | --- | --- | --- | --- | --- | --- | --- | --- | --- | --- | --- | --- | --- | --- | --- | --- |
| Cn1ccc2ncnc(Oc3ccc(NC(=O)Nc4ccccc4)cc3)c21 | 14 | 10 | 0 | 0 | 0 | 0 | 12 | 9 | 0 | 2 | 8 | 16 | 5 | 14 | 0 | 0 | 11 | 0 | 89 | 48 |
| Cc1cccc(-c2nc(Nc3ccc4[nH]ncc4c3)c3ccccc3n2)n1 [GW857175] | 0 | 18 | 0 | 0 | 4 | 0 | 9 | 3 | 21 | 35 | 0 | 11 | 0 | 5 | 0 | 0 | 0 | 0 | 12 | 32 |
| Cc1cc(NCC(c2ccccc2)c2ccccc2)nc(NCc2ccc(C(F)(F)F)cc2)n1 [GW497681] | 21 | 1 | 27 | 0 | 0 | 0 | 5 | 0 | 0 | 0 | 0 | 0 | 0 | 0 | 0 | 20 | 1 | 20 | 11 | 0 |
| Cc1csc(-c2nc(Nc3ccncc3)c3ccccc3n2)n1 [GW869640] | 36 | 40 | 0 | 13 | 17 | 4 | 0 | 0 | 32 | 27 | 3 | 7 | 10 | 17 | 6 | 6 | 16 | 7 | 19 | 26 |
| COc1ccc(Nc2nccc(NCCNC(=O)Nc3ccccc3F)n2)cc1 [GSK1379901] | 0 | 0 | 45 | 0 | 0 | 9 | 32 | 0 | 0 | 0 | 0 | 35 | 26 | 0 | 44 | 6 | 10 | 36 | 32 | 0 |
| COc1cc2nccc(Nc3ccc(NC(=O)c4ccc(C)cc4)c(O)c3)c2cc1OC.Cl [GW440132] | 14 | 0 | 9 | 0 | 2 | 13 | 3 | 0 | 1 | 29 | 0 | 45 | 5 | 22 | 22 | 2 | 6 | 37 | 30 | 0 |
| O=C(O)COc1ncnc2cc(-c3ccc4[nH]ncc4c3)sc12 | 0 | 0 | 15 | 0 | 24 | 0 | 0 | 1 | 3 | 15 | 5 | 0 | 7 | 23 | 1 | 0 | 0 | 0 | 0 | 39 |
| CCCc1ccc(S(=O)(=O)NC2CCN(c3ccnc(Nc4ccc(F)cc4)n3)C2)cc1 (centres unmarked) [GSK1379715] | 7 | 1 | 25 | 0 | 18 | 0 | 13 | 0 | 15 | 0 | 0 | 0 | 0 | 0 | 0 | 2 | 11 | 23 | 18 | 0 |
| Nc1ncnc2[nH]c(-c3ccccc3)nc12 [AH5015] | 14 | 0 | 0 | 4 | 0 | 0 | 0 | 0 | 31 | 12 | 8 | 0 | 8 | 2 | 0 | 25 | 2 | 31 | 2 | 0 |
| Cc1nnc(-c2ccc3occ(-c4ccc(S(C)=O)cc4)c3c2)[nH]1 (centres unmarked) | 16 | 6 | 5 | 0 | 8 | 13 | 0 | 0 | 0 | 35 | 0 | 0 | 14 | 0 | 0 | 0 | 3 | 19 | 0 | 31 |
